From PubChem BioAssay (NCATS)
Results filed as inconclusive are left out. Calls of active or inactive are those of the source. Calls come from the whole dose curve; as a rule, active = well fitted curve in the direction sought with a large enough effect; inconclusive = small, poorly fitted or top-dose-only effect, or another doubt; inactive = no such curve, though single readings can be large; an effect the other way counts as inactive or inconclusive.

How the values were obtained:
[1] = tested on: TAB165; test: qHTS profiling for inhibitors of Plasmodium falciparum proliferation (AID 504749);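 note: 0% = DMSO vehicle and full inhibition = artemisinin control; nearly all actives have a fitted effect of over 60% in size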; details: P. falciparum in erythrocytes, SYBR Green DNA, 72 h; series mostly up to 28.7 µM
Outline: (§1)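 Parasite proliferation within erythrocytes, 72 h exposure. Endpoint: SYBR Green I fluorescence after overnight lysis at room temperature. Controls: 0.29 uM artemisinin, DMSO.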

[2] = tested on: W2; test: as above; details: P. falciparum in erythrocytes, SYBR Green DNA, 72 h; series mostly up to 28.7 µM
Outline: as §1

[3] = tested on: KB-3-1; test: Cytotoxic Profiling of Annotated Libraries Using Quantitative High-Throughput Screening (AID 1296008); details: Five cell lines viability, CellTiter-Glo ATP luminescence, 48-72 h; max response: stronger effect = lower value; note: nearly all actives have a fitted effect of over 60% in size; note: potency is the fitted concentration of half-maximal effect; for max response: % is set by controls: 0 for no effect and ±100 for the full control effect
Outline: (§2)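 Compounds were pin-transferred onto cells and incubated 48 or 72 hr at 37 degree Celsius, 95% humidity. CellTiter-Glo was added, plates sat 10 min at room temperature, then ATP-coupled luminescence was imaged as the viability read-out.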

[4] = tested on: CRL-7250; test: qHTS assay to identify novel small-molecules to repurpose for Merkel cell carcinoma treatment (AID 1296009); details: MCC and control cell lines, CellTiter-Glo viability, 72 h; at 44.8 µM (top of the series) unless noted; note: nearly all actives have a fitted effect of over 60% in size; note: potency is the fitted concentration of half-maximal effect
Outline: (§3)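 qHTS format: cells treated with library compounds in DMSO across 8 (NPC) or 11 (MIPE) concentrations. Readout after 72 hr at 37 degree celsius was CellTiter-Glo luminescence.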

[5] = tested on: HaCat; test: Cytotoxic Profiling of Annotated Libraries Using Quantitative High-Throughput Screening (AID 1296008); details: Five cell lines viability, CellTiter-Glo ATP luminescence, 48-72 h; max response: stronger effect = lower value; note: nearly all actives have a fitted effect of over 60% in size; note: potency is the fitted concentration of half-maximal effect; for max response: % is set by controls: 0 for no effect and ±100 for the full control effect
Outline: as §2

[6] = tested on: NIH3T3; test: as above; details: Five cell lines viability, CellTiter-Glo ATP luminescence, 48-72 h; max response: stronger effect = lower value
Outline: as §2

[7] = tested on: HACAT; test: qHTS assay to identify novel small-molecules to repurpose for Merkel cell carcinoma treatment (AID 1296009); details: MCC and control cell lines, CellTiter-Glo viability, 72 h; at 44.8 µM (top of the series) unless noted; note: nearly all actives have a fitted effect of over 60% in size; note: potency is the fitted concentration of half-maximal effect
Outline: as §3

[8] = tested on: MCC-13; test: as above; details: MCC and control cell lines, CellTiter-Glo viability, 72 h; series mostly up to 46 µM
Outline: as §3

[9] = tested on: MKL-1; test: as above; details: MCC and control cell lines, CellTiter-Glo viability, 72 h; series mostly up to 46 µM
Outline: as §3

[10] = tested on: MKL-2; test: as above; details: MCC and control cell lines, CellTiter-Glo viability, 72 h; series mostly up to 46 µM
Outline: as §3

[11] = tested on: WaGa; test: as above; details: MCC and control cell lines, CellTiter-Glo viability, 72 h; series mostly up to 46 µM
Outline: as §3

[12] = tested on: MCC-26; test: as above; details: MCC and control cell lines, CellTiter-Glo viability, 72 h; series mostly up to 46 µM
Outline: as §3

[13] = tested on: UISO; test: as above; details: MCC and control cell lines, CellTiter-Glo viability, 72 h; series mostly up to 46 µM
Outline: as §3

[14] = tested on: C33A; test: Primary qHTS to identify gynecologic anti-cancer compounds using libraries of approved drugs and bioactive compounds (AID 1345084); details: Gynecologic cancer cell panel viability, ATPlite luminescence, 48 h; series mostly up to 57.5 µM; note: % is set by controls: 0 for no effect and ±100 for the full control effect; nearly all actives have a fitted effect of over 55% in size
Outline: (§4)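 Five-concentration response, 48 h; readout is ATP-driven luciferase luminescence.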

[15] = tested on: CASKI; test: as above; details: Gynecologic cancer cell panel viability, ATPlite luminescence, 48 h; series mostly up to 57.5 µM
Outline: as §4

[16] = tested on: HEK293; test: Cytotoxic Profiling of Annotated Libraries Using Quantitative High-Throughput Screening (AID 1296008); details: Five cell lines viability, CellTiter-Glo ATP luminescence, 48-72 h; max response: stronger effect = lower value; note: nearly all actives have a fitted effect of over 60% in size; note: potency is the fitted concentration of half-maximal effect; for max response: % is set by controls: 0 for no effect and ±100 for the full control effect
Outline: as §2

[17] = tested on: CAOV3; test: Primary qHTS to identify gynecologic anti-cancer compounds using libraries of approved drugs and bioactive compounds (AID 1345084); details: Gynecologic cancer cell panel viability, ATPlite luminescence, 48 h; series mostly up to 57.5 µM; note: % is set by controls: 0 for no effect and ±100 for the full control effect; nearly all actives have a fitted effect of over 55% in size
Outline: as §4

O=C1Nc2ccc(Cl)cc2C(c2ccccc2Cl)=NC1O (configuration not stated)
inactive: Potency [1] | Potency [2] | max response [3] 3.46%

CN[C@@H](C)Cc1ccccc1
inactive: max response [3] -3.3%

CCCCCCCC/C=C/C(=O)O
inactive: outcome [4]

Clc1ccc2c(c1)C(c1ccccc1)=NCc1nncn1-2
inactive: Potency [1] | Potency [2] | max response [3] 2.88%

CN=C(NC#N)NCCSCc1nc[nH]c1C
inactive: outcome [4]

C[C@](O)(CS(=O)(=O)c1ccc(F)cc1)C(=O)Nc1ccc(C#N)c(C(F)(F)F)c1
inactive: Potency [1] | Potency [2] | outcome [5] | max response [3] 5.52% | max response [6] -9.3% | outcome [7] | outcome [8] | Potency [9]
active: Potency [10] 23.5 µM | Potency [11] 13.2 µM

O=C1OC(CN2CCOCC2)CN1/N=C/c1ccc([N+](=O)[O-])o1 (configuration not stated)
inactive: outcome [4]

O=C(Nc1ccc(Br)cc1)c1cc(Br)cc(Br)c1O
inactive: Potency [1] | Potency [2] | outcome [5] | max response [3] -24% | max response [6] -23.1% | outcome [7] | outcome [8] | Potency [12] | Potency [9] | Potency [10] | Potency [13] | Potency [14] | outcome [15]

C[C@]12CCC(=O)C=C1CC[C@@H]1[C@H]3CC[C@](C)(O)[C@@]3(C)CC[C@@H]12
inactive: outcome [8] | Potency [14] | outcome [17]
active: Potency [16] 30.9 µM

CCC[C@@H]1C[C@@H](C(=O)N[C@@H]([C@H]2O[C@H](SC)[C@H](O)[C@@H](O)[C@H]2O)[C@@H](C)O)N(C)C1
inactive: outcome [4]

CN1C(=O)CC(=O)N(c2ccccc2)c2cc(Cl)ccc21
inactive: Potency [1] | Potency [2] | max response [3] 9.14%

COP(=S)(OC)SCN1C(=O)c2ccccc2C1=O
active: Potency [10] 11.9 µM
inactive: Potency [1] | Potency [2] | outcome [5] | max response [3] 6.87% | outcome [7] | outcome [8] | Potency [12] | Potency [14] | outcome [15]

C[C@@H]1CC2=CC(=O)CC[C@@H]2[C@H]2CC[C@@]3(C)[C@@H](CC[C@]3(C)O)[C@@H]21
inactive: max response [5] -11% | max response [6] -27.8% | outcome [8] | Potency [9] | Potency [10] | Potency [13] | Potency [11] | Potency [14] | outcome [17] | outcome [15]

Nc1ncnc2c1ncn2[C@@H]1O[C@H](CO)[C@@H](O)[C@H]1O
inactive: outcome [4]
